Experimental data taken from PubChem BioAssay (EPA / NIEHS).
The source made the active and inactive calls. Rule for the calls: active = hit-call score of the fitted dose curve at least 0.9, where 1 is the maximum; inactive = score below 0.9.

Assays:
[1] = read-out: Interleukin-1 alpha (IL1a), IL1A (gene 3552); assay: BSK_KF3CT_IL1a: BioMAP Diversity Plus: KF3CT Assay for Interleukin-1 alpha (IL1a) Biomarker Activity (AID 2283070); settings: primary human keratinocytes with fibroblasts; actives raise or lower the signal
Method in brief: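 Human keratinocyte plus foreskin fibroblast primary co-culture, sampled 24 h after chemical dosing. IL-1a measured by ELISA; responses fitted bidirectionally against DMSO baseline (negative control), so gain or loss of signal both count.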

[2] = read-out: TIMP metallopeptidase inhibitor 2 (TIMP2), TIMP2 (gene 7077); assay: BSK_KF3CT_TIMP2: BioMAP Diversity Plus: KF3CT Assay for TIMP metallopeptidase inhibitor 2 (TIMP2) Biomarker Activity (AID 2283071); settings: primary human keratinocytes with fibroblasts; actives raise or lower the signal
Method in brief: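 Cells: human keratinocytes co-cultured with foreskin fibroblasts. Treat with chemical, 24 h. Measure TIMP-2 by ELISA; fit curves bidirectionally vs DMSO baseline.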

[3] = read-out: Transforming growth factor beta 1 (TGFb1), TGFB1 (gene 7040); assay: BSK_KF3CT_TGFb1: BioMAP Diversity Plus: KF3CT Assay for Transforming growth factor beta 1 (TGFb1) Biomarker Activity (AID 2283072); settings: primary human keratinocytes with fibroblasts; actives raise or lower the signal
Method in brief: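 Primary human skin cells (keratinocytes, foreskin fibroblasts) were co-cultured, exposed to test chemical and sampled at 24 h. TGF-b1 levels were measured by ELISA and fitted bidirectionally relative to DMSO.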

[4] = read-out: Matrix Metallopeptidase 9 (MMP9), MMP9 (gene 4318); assay: BSK_KF3CT_MMP9: BioMAP Diversity Plus: KF3CT Assay for Matrix Metallopeptidase 9 (MMP9) Biomarker Activity (AID 2283074); settings: primary human keratinocytes with fibroblasts; actives raise or lower the signal;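 for AC50: MMP9 protein level quantified by ELISA in the co-culture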
Method in brief: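 Keratinocyte plus foreskin fibroblast human primary skin co-culture was dosed with chemical and MMP-9 was quantified by ELISA 24 h later. Bidirectional curve fitting used DMSO as negative control and activity baseline.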

[5] = read-out: urokinase plasminogen activator (uPA), PLAU (gene 5328); assay: BSK_KF3CT_uPA: BioMAP Diversity Plus: KF3CT Assay for urokinase plasminogen activator (uPA) Biomarker Activity (AID 2283075); settings: primary human keratinocytes with fibroblasts; actives raise or lower the signal
Method in brief: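 Human keratinocyte plus foreskin fibroblast primary co-culture exposed to chemical for 24 h. uPA levels were quantified by ELISA, and activity was fitted bidirectionally against a DMSO negative-control baseline.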

CD40, CD40 (gene 958) [6] = assay: BSK_LPS_CD40: BioMAP Diversity Plus: LPS Assay for CD40 Biomarker Activity (AID 2283076); settings: primary human HUVEC with PBMC; actives raise or lower the signal
Method in brief: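 CD40 signal, measured by ELISA, is fitted in both directions relative to DMSO vehicle. The system is an LPS-driven human vascular primary co-culture of endothelial cells and PBMC, sampled 24 h after compound addition.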

[7] = read-out: E-selectin (Homo sapiens) (UniProt P16581); assay: BSK_LPS_Eselectin: BioMAP Diversity Plus: LPS Assay for Eselectin Biomarker Activity (AID 2283077); settings: primary human HUVEC with PBMC; actives raise or lower the signal
Method in brief: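 Signal of E-selectin, detected by ELISA, served as the endpoint; cells were umbilical vein endothelium with PBMC, read 24 h after treatment. DMSO defined baseline, and both increases and decreases were fitted.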

[8] = read-out: Interleukin-8 (IL8), CXCL8 (gene 3576); assay: BSK_LPS_IL8: BioMAP Diversity Plus: LPS Assay for Interleukin-8 (IL8) Biomarker Activity (AID 2283078); settings: primary human HUVEC with PBMC; actives raise or lower the signal
Method in brief: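 Endothelial cells and PBMC from human donors are co-cultured, treated with chemicals and LPS, then assayed for IL-8 by ELISA after 24 h. Parallel SRB staining (0.1% SRB after 10% TCA fixation, 560 nm) flags cytotoxicity.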

[9] = BSK_LPS_SRB: Viability Assessment in the BioMAP Diversity Plus: LPS Assay (AID 2283079); settings: primary human HUVEC with PBMC;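 note: total protein by sulforhodamine B absorbance as a cytotoxicity measure; measured one day after compound addition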
Method in brief: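 Overt cytotoxicity was gauged by sulforhodamine B total-protein staining in a primary human vascular endothelial and mononuclear cell co-culture 24 h post-dosing. Activity was fitted in both directions relative to DMSO.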

[10] = read-out: Interleukin-1 alpha (IL1a), IL1A (gene 3552); assay: BSK_LPS_IL1a: BioMAP Diversity Plus: LPS Assay for Interleukin-1 alpha (IL1a) Biomarker Activity (AID 2283080); settings: primary human HUVEC with PBMC; actives raise or lower the signal
Method in brief: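 Measured: IL-1 alpha via ELISA at 24 h in LPS-activated human umbilical vein endothelium–PBMC co-culture. Baseline: DMSO, bidirectional fitting.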

[11] = read-out: Monocyte Chemoattractant Protein-1 (MCP1), CCL2 (gene 6347); assay: BSK_LPS_MCP1: BioMAP Diversity Plus: LPS Assay for Monocyte Chemoattractant Protein-1 (MCP1) Biomarker Activity (AID 2283081); settings: primary human HUVEC with PBMC; actives raise or lower the signal;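 for AC50: secreted MCP-1 protein quantified by ELISA in culture supernatant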
Method in brief: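 LPS-stimulated HUVEC/PBMC co-culture; chemical, 24 h; MCP-1 by ELISA; bidirectional fit vs DMSO; cytotoxicity via SRB (0.1% stain, 10% TCA fix, 560 nm) in parallel wells.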

[12] = BSK_LPS_PGE2: BioMAP Diversity Plus: LPS Assay for Prostaglandin E2 (PGE2) Biomarker Activity (AID 2283082); settings: primary human HUVEC with PBMC; actives raise or lower the signal
Method in brief: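 LPS-activated HUVEC/PBMC co-culture; cmpd dosed, 24 h; PGE2 by ELISA; bidirectional fit vs DMSO; SRB (0.1%, TCA-fixed, 560 nm) in parallel plates for overt cytotox.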

[13] = read-out: Macrophage colony-stimulating factor (MCSF), CSF1 (gene 1435); assay: BSK_LPS_MCSF: BioMAP Diversity Plus: LPS Assay for Macrophage colony-stimulating factor (MCSF) Biomarker Activity (AID 2283083); settings: primary human HUVEC with PBMC; actives raise or lower the signal
Method in brief: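 Compound is added to a human vascular primary co-culture of umbilical vein endothelium and blood mononuclear cells. After 24 h, M-CSF is quantified by ELISA. Signal changes are fitted in both directions against DMSO.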

[14] = read-out: Tissue Factor, F3 (gene 2152); assay: BSK_LPS_TissueFactor: BioMAP Diversity Plus: LPS Assay for Tissue Factor Biomarker Activity (AID 2283084); settings: primary human HUVEC with PBMC; actives raise or lower the signal
Method in brief: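 In this co-culture system of umbilical vein endothelium with PBMC, stimulated with LPS, cell-surface CD142 is detected by ELISA at 24 h. Endpoint values derive from bidirectional fitting, DMSO serving as baseline.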

[15] = read-out: Tumor necrosis factor (Homo sapiens) (UniProt P01375); assay: BSK_LPS_TNFa: BioMAP Diversity Plus: LPS Assay for Tumour Necrosis Factor alpha (TNFa) Biomarker Activity (AID 2283085); settings: primary human HUVEC with PBMC; actives raise or lower the signal;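 for AC50: TNFa protein level quantified by ELISA in the co-culture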
Method in brief: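 Read-out is ELISA of TNFa in primary human endothelial cell–PBMC co-cultures at 24 h after compound. Activity in either direction was fitted against DMSO.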

[16] = read-out: Vascular cell adhesion molecule 1 (VCAM1), VCAM1 (gene 7412); assay: BSK_LPS_VCAM1: BioMAP Diversity Plus: LPS Assay for Vascular cell adhesion molecule 1 (VCAM1) Biomarker Activity (AID 2283086); settings: primary human HUVEC with PBMC; actives raise or lower the signal
Method in brief: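 HUVEC + PBMC co-culture, LPS system; compound 24 h; VCAM-1 by ELISA; bidirectional fit vs DMSO control; parallel SRB (0.1%, TCA-fixed, 560 nm) for cytotoxicity.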

CD38, CD38 (gene 952) = assay: BSK_SAg_CD38: BioMAP Diversity Plus: SAg Assay for CD38 Biomarker Activity (AID 2283087); settings: primary human HUVEC with PBMC; actives raise or lower the signal
Method in brief: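 Human HUVEC plus PBMC co-culture stimulated with superantigen; CD38 measured by ELISA 24 h after chemical dosing. Fluorescence read-out, bidirectional fit against DMSO; cytotoxicity tracked in parallel by SRB and Alamar Blue.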

CD40, CD40 (gene 958) [17] = assay: BSK_SAg_CD40: BioMAP Diversity Plus: SAg Assay for CD40 Biomarker Activity (AID 2283088); settings: primary human HUVEC with PBMC; actives raise or lower the signal
Method in brief: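 Fluorescence ELISA read-out of CD40 from umbilical vein endothelium plus peripheral blood mononuclear cells, sampled 24 h after dosing. Values come from bidirectional curve fitting with DMSO as baseline.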

CD69, CD69 (gene 969) = assay: BSK_SAg_CD69: BioMAP Diversity Plus: SAg Assay for CD69 Biomarker Activity (AID 2283089); settings: primary human HUVEC with PBMC; actives raise or lower the signal;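 for AC50: cell surface CD69 protein quantified by ELISA with fluorescence detection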
Method in brief: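 HUVEC co-cultured with PBMC were dosed with chemical, and CD69 was measured by ELISA with fluorescence read-out 24 h later. Bidirectional curve fitting used DMSO as negative control and activity baseline.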

[18] = read-out: C-C motif chemokine 2 (Homo sapiens) (UniProt P13500); assay: BSK_KF3CT_MCP1: BioMAP Diversity Plus: KF3CT Assay for Monocyte Chemoattractant Protein 1 (MCP1/CCL2) Biomarker Activity (AID 2283073); settings: primary human keratinocytes with fibroblasts; actives raise or lower the signal
Method in brief: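 Keratinocytes and foreskin fibroblasts were co-cultured, dosed with chemical, and sampled 24 h later. MCP-1 was quantified by ELISA, and the endpoint was analyzed with bidirectional fitting using DMSO as negative control.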

Measured: AC50

Sequence of E-selectin (Homo sapiens) (P16581 whole entry, looked up): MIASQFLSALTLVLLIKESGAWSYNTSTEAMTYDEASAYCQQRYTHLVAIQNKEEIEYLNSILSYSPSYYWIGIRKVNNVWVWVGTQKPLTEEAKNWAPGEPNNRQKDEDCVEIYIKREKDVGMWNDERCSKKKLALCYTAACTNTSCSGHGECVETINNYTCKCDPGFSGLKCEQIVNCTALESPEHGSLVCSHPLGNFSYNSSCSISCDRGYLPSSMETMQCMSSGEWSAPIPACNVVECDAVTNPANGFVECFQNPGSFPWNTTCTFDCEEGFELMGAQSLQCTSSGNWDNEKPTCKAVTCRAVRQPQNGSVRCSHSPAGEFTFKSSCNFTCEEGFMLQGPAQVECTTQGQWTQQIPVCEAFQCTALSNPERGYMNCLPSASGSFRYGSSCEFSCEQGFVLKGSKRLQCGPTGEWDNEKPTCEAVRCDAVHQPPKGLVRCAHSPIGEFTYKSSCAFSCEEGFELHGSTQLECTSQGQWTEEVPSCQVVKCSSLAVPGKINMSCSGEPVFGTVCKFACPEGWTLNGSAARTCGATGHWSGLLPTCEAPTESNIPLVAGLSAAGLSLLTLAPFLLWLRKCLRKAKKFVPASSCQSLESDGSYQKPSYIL
Sequence of Tumor necrosis factor (Homo sapiens) (P01375 whole entry, looked up): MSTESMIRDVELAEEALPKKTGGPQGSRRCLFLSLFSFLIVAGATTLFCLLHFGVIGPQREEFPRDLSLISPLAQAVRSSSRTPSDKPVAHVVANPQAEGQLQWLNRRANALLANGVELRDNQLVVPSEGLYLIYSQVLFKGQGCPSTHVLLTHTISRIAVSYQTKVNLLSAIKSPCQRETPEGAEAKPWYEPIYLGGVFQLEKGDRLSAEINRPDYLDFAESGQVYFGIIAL

CCCCN(CCCC)N=O
inactive: [1] | [2] | [3] | [4] | [5] | CD40, CD40 (gene 958) [6] | [7] | [8] | [9] | [10] | [11] | [12] | [13] | [14] | [15] | [16] | CD38, CD38 (gene 952) | CD40, CD40 (gene 958) [17] | CD69, CD69 (gene 969)

Cc1cccc(N)c1
inactive: [1] | [2] | [3] | [4] | [5] | CD40, CD40 (gene 958) [6] | [7] | [8] | [9] | [10] | [11] | [12] | [13] | [14] | [15] | [16] | CD40, CD40 (gene 958) [17] | CD69, CD69 (gene 969)

CCC(C)(C)c1ccc(O)cc1
inactive: [1] | [2] | [3] | [4] | [5] | CD40, CD40 (gene 958) [6] | [7] | [8] | [9] | [10] | [11] | [12] | [13] | [14] | [15] | [16] | CD40, CD40 (gene 958) [17] | CD69, CD69 (gene 969)

CC(Cc1ccc(OCC(=O)O)cc1)NCC(O)c1csc(C(F)(F)F)n1 (stereo not drawn)
inactive: [1] | [2] | [3] | [4] | [5] | CD40, CD40 (gene 958) [6] | [7] | [8] | [9] | [10] | [11] | [12] | [13] | [14] | [15] | [16] | CD40, CD40 (gene 958) [17] | CD69, CD69 (gene 969)

ClC(Cl)=C(c1ccc(Cl)cc1)c1ccccc1Cl
inactive: [12]
active: [1] 7 µM | [2] 3.67 µM | [3] 5.46 µM | [4] 4.38 µM | [5] 11.2 µM | CD40, CD40 (gene 958) [6] 20 µM | [7] 33.4 µM | [8] 20 µM | [9] 29.6 µM | [10] 26 µM | [11] 29.6 µM | [13] 20 µM | [14] 20 µM | [15] 31.7 µM | [16] 32.9 µM | CD38, CD38 (gene 952) 20 µM | CD40, CD40 (gene 958) [17] 20 µM | CD69, CD69 (gene 969) 14.6 µM

Nc1ccc2ccccc2c1
inactive: [1] | [2] | [3] | [18] | [4] | [5] | [7] | [8] | [9] | [10] | [11] | [12] | [13] | [14] | [15] | [16] | CD40, CD40 (gene 958) [17] | CD69, CD69 (gene 969)

CCOP(=S)(OCC)SCSCC
inactive: [1] | [2] | [3] | [4] | [5] | CD40, CD40 (gene 958) [6] | [7] | [8] | [9] | [10] | [11] | [12] | [13] | [14] | [15] | [16] | CD40, CD40 (gene 958) [17] | CD69, CD69 (gene 969)
